Laboratory results as given in ChEMBL document CHEMBL1201862, “PubChem BioAssay data set” (2004).
Potency and affinity values are given separately. Only a part of the results of these assays is listed, not drawn at random.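 Exposure lasted 48 hours, with cells grown in 96-well plates and compounds tested at five concentrations. At the GI50, growth is halved.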

Key:
Assay in all cases: NCI tumour cell line growth inhibition, 48 h
DLD-1 = system: DLD-1
HOP-18 = system: HOP-18
KM-20L2 = system: KM-20L2
LXFL 529 = system: LXFL 529
RXF 631 = system: RXF 631
XF498 = system: XF498
DMS-273 = system: DMS-273
SNB-78 = system: SNB-78

Substance | GI50 (DLD-1) [µM] | GI50 (HOP-18) [µM] | GI50 (KM-20L2) [µM] | GI50 (LXFL 529) [µM] | GI50 (RXF 631) [µM] | GI50 (XF498) [µM] | GI50 (DMS-273) [µM] | GI50 (SNB-78) [µM]
[Bis(aminomethyl)tetramethylenesilane]tetrachloropaltinum(IV), CHEMBL2146189 | 11.8 | 24.3 | 2.99 | 12.2 | 7.26 | 3.56 | – | –
[Bis(aminomethyl)tetramethylenesilane]dichloropaltinum(II), CHEMBL2146205 | 39.1 | 43.5 | 24.4 | 27.4 | 49.3 | 28 | 14.6 | –
[Bis(aminomethyl)pentamethylenesilane]dichloropaltinum(II), CHEMBL2146202 | 31.1 | 37.7 | 12.2 | 12.9 | 18.4 | 11.5 | – | –
[Bis(aminomethyl)pentamethylenesilane]tetrachloropaltinum(IV), CHEMBL2146204 | 4.58 | 42.6 | 3.14 | 4.97 | 4.63 | 2.86 | – | –
[Bis(aminomethyl)diethylsilane]tetrachloroplatinum(IV), CHEMBL2146203 | 8.65 | 13 | 1.45 | 4.34 | 4.21 | 2.77 | – | –
cis-Bis[[(trimethylsilyl)methyl]amino]tetrachloroplatinum(IV), CHEMBL2146191 | – | – | – | 2.15 | 3.41 | 11 | 12.1 | 7.36
[Bis(aminomethyl)dimethylsilane]dichloroplatinum (II), CHEMBL2146201 | – | – | – | 44.2 | > 100 | 17.2 | 5.62 | 16.7
[Bis(aminomethyl)dimethylsilane]tetrachloroplatinum(IV), CHEMBL2146190 | 12.8 | – | 3.58 | 14.2 | 34.9 | 2.9 | 1.02 | 3.22
[Bis(aminomethyl)ethylmethylsilane]tetrachloroplatinum(IV), CHEMBL2146192 | – | – | – | 6.22 | 14.3 | 4.22 | 0.587 | 3.35
CISPLATIN, CHEMBL11359 | 6.03 | 7.71 | 7.48 | 4.83 | – | – | – | 1.49
mu-(1,7-nanodiamine-N,N')bis-(cis-aminedichloroplatimum (II)), CHEMBL2146215 | 36.2 | 84.1 | 35.9 | 46.2 | 47.2 | – | 4.54 | 48.8
